Assay results reported in ChEMBL document CHEMBL1961873, “Compounds: GSK PKIS; Assays: Nanosyn kinase panel” (2012).

Tests used:
[1] = target: Mitogen-activated protein kinase 3 (Homo sapiens) (UniProt P27361); details: at 1 µM;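 also: values are mean percent inhibition of MAPK3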
[2] = target: SRSF protein kinase 3 (Homo sapiens) (UniProt Q9UPE1); details: at 0.1 µM
[3] = target: SRSF protein kinase 3 (Homo sapiens) (UniProt Q9UPE1); details: at 1 µM
[4] = target: Mitogen-activated protein kinase 14 (Homo sapiens) (UniProt Q16539); details: at 0.1 µM
Chain of Mitogen-activated protein kinase 14 (Homo sapiens) (Q16539 whole entry): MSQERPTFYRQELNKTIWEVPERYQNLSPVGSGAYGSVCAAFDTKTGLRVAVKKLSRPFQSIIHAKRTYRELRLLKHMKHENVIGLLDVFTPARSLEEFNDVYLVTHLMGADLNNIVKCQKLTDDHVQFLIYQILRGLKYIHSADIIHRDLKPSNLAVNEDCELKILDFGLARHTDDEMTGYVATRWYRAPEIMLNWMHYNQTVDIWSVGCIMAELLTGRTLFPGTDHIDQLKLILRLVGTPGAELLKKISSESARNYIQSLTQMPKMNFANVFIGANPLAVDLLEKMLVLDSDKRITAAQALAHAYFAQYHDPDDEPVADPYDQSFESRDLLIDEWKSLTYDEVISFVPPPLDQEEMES

[5] = target: Mitogen-activated protein kinase 14 (Homo sapiens) (UniProt Q16539); details: at 1 µM
[6] = target: Mitogen-activated protein kinase 11 (Homo sapiens) (UniProt Q15759); details: at 0.1 µM
Chain of Mitogen-activated protein kinase 11 (Homo sapiens) (Q15759 whole entry): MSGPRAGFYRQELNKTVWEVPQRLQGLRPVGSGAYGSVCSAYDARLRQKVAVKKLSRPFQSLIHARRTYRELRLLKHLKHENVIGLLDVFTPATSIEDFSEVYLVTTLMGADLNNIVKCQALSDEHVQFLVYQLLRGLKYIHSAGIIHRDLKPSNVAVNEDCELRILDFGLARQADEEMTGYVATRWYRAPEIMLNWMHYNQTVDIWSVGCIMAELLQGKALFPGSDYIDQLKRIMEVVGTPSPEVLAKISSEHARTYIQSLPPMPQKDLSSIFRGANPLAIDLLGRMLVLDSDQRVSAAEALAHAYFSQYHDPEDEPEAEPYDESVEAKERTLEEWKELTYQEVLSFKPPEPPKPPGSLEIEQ

[7] = target: Mitogen-activated protein kinase 11 (Homo sapiens) (UniProt Q15759); details: at 1 µM
[8] = target: T1, Mitogen-activated protein kinase 13 (Homo sapiens) (UniProt O15264); details: at 0.1 µM
T1 sequence (whole entry): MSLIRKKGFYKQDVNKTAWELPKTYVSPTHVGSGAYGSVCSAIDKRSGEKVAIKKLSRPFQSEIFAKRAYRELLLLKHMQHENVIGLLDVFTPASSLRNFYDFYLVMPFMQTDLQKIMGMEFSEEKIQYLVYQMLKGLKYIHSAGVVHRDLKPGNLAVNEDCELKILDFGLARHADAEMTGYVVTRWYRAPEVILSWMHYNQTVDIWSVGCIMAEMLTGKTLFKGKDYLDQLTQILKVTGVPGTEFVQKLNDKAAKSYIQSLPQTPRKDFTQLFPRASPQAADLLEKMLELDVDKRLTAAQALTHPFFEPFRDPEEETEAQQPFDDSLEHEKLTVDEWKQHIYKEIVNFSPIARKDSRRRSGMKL

[9] = target: T1, Mitogen-activated protein kinase 13 (Homo sapiens); details: at 1 µM
[10] = target: T2, Mitogen-activated protein kinase 12 (Homo sapiens) (UniProt P53778); details: at 0.1 µM
T2 sequence (whole entry): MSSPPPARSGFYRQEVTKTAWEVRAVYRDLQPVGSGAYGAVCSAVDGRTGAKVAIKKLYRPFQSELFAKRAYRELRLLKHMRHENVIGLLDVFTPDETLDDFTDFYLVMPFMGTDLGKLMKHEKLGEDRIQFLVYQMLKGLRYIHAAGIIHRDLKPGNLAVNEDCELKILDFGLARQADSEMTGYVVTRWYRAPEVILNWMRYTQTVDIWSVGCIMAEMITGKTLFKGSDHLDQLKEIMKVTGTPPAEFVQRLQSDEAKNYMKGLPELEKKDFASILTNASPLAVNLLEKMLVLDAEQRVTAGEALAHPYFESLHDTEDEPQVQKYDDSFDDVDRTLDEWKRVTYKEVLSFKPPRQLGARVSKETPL

[11] = target: T2, Mitogen-activated protein kinase 12 (Homo sapiens); details: at 1 µM
[12] = target: SRSF protein kinase 1 (Homo sapiens) (UniProt Q96SB4); details: at 0.1 µM
Chain of SRSF protein kinase 1 (Homo sapiens) (Q96SB4 whole entry, canonical isoform): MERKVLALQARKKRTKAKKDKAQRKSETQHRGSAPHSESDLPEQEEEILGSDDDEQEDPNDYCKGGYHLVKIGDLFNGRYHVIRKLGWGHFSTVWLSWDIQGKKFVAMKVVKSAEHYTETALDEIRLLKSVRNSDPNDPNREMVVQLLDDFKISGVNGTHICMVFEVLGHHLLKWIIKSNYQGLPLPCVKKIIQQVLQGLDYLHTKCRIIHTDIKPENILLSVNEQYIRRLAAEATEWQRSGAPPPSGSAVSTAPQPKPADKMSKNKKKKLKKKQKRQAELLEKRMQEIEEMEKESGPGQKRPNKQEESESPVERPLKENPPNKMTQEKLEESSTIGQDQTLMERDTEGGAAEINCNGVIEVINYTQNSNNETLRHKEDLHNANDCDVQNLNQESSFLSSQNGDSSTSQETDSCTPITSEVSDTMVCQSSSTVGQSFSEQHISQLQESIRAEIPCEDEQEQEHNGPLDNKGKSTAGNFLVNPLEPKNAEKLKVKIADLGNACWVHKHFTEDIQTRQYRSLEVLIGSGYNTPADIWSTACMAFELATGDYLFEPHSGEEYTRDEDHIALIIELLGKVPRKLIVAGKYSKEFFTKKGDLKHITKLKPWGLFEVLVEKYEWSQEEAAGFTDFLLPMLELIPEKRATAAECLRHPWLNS

[13] = target: SRSF protein kinase 1 (Homo sapiens) (UniProt Q96SB4); details: at 1 µM
[14] = target: Phosphatidylinositol 4,5-bisphosphate 3-kinase catalytic subunit alpha isoform (Homo sapiens) (UniProt P42336); details: at 0.1 µM
Chain of Phosphatidylinositol 4,5-bisphosphate 3-kinase catalytic subunit alpha isoform (Homo sapiens) (P42336 whole entry, canonical isoform): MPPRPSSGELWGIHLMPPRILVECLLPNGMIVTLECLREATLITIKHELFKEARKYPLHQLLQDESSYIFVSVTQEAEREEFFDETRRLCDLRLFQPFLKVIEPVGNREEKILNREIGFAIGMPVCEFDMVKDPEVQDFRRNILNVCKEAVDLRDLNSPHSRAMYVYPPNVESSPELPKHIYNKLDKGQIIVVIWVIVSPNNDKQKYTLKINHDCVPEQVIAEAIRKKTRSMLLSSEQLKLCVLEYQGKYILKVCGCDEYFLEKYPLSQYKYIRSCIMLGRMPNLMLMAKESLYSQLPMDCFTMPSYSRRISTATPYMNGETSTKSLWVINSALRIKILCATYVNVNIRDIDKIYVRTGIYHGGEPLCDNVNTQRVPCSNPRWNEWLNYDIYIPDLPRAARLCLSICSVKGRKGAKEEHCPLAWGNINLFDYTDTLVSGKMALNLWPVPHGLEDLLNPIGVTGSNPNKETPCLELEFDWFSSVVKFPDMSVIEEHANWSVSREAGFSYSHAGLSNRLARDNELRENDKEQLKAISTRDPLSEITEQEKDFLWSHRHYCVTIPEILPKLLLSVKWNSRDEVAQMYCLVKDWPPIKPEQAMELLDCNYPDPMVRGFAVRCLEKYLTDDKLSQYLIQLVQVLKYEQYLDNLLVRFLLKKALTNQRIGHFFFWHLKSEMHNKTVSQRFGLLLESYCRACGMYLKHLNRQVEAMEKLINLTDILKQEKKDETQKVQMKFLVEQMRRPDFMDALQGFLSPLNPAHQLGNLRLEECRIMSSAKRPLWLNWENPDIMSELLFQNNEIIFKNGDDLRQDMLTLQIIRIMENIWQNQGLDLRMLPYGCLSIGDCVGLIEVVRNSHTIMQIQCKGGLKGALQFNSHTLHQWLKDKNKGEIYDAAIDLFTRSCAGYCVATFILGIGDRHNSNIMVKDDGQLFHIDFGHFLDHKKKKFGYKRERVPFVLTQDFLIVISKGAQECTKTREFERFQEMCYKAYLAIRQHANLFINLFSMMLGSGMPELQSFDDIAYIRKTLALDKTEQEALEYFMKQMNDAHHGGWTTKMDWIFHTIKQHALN

[15] = target: Phosphatidylinositol 4,5-bisphosphate 3-kinase catalytic subunit alpha isoform (Homo sapiens) (UniProt P42336); details: at 1 µM
[16] = target: T3, Phosphatidylinositol 4,5-bisphosphate 3-kinase catalytic subunit delta isoform (Homo sapiens) (UniProt O00329); details: at 0.1 µM
T3 sequence (whole entry): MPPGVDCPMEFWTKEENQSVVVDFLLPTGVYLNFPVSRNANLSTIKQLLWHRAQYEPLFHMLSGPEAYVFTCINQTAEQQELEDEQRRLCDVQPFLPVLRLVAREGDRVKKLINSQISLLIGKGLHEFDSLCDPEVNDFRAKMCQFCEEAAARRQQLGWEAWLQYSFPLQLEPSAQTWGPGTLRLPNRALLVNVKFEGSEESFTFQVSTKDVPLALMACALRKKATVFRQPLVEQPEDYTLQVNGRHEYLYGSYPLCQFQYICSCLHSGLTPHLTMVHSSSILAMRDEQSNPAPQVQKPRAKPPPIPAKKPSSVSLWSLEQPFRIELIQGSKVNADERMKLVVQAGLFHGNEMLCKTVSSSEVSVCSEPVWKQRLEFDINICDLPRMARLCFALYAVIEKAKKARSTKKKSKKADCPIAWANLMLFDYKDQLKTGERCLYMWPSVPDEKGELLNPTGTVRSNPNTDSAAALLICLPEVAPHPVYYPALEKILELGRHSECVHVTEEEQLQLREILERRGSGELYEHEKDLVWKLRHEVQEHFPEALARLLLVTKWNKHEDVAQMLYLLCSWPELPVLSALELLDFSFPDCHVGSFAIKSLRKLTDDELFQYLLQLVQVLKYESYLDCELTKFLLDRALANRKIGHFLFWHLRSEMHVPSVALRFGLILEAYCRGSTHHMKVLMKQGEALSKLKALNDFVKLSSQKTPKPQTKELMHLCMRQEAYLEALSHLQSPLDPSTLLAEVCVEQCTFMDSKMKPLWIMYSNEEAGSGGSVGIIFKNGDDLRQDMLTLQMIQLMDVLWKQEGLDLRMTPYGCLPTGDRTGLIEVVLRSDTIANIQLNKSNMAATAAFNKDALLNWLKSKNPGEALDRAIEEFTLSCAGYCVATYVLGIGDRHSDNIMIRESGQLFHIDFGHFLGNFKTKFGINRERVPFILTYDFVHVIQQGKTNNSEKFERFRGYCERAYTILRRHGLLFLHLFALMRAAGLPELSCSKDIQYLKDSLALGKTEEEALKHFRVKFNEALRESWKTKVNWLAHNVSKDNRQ

[17] = target: T3, Phosphatidylinositol 4,5-bisphosphate 3-kinase catalytic subunit delta isoform (Homo sapiens); details: at 1 µM
[18] = target: Phosphatidylinositol 4-kinase beta (Homo sapiens) (UniProt Q9UBF8); details: at 0.1 µM
Chain of Phosphatidylinositol 4-kinase beta (Homo sapiens) (Q9UBF8 2-816 limits assumed): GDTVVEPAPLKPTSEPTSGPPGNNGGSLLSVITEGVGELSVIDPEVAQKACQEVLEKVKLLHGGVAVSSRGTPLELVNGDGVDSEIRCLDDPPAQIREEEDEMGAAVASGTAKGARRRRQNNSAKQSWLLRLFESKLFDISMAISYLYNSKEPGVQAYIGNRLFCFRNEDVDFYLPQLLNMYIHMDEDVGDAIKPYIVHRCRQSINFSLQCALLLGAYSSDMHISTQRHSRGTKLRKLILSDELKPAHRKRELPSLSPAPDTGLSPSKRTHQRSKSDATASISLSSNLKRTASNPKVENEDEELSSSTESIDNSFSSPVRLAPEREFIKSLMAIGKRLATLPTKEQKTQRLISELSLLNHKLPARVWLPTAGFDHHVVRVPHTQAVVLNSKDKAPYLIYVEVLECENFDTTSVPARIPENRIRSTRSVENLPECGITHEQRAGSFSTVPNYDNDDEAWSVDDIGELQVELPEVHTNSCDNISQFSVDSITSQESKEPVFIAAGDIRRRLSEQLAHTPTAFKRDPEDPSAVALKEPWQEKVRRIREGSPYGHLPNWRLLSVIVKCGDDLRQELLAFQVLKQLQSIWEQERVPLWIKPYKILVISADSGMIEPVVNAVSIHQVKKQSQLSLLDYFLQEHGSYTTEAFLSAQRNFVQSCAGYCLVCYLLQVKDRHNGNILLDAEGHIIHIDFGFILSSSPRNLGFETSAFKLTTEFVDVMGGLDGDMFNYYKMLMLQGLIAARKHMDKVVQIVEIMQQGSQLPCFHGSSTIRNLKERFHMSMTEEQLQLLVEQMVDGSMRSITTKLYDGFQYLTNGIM

[19] = target: Phosphatidylinositol 4-kinase beta (Homo sapiens) (UniProt Q9UBF8); details: at 1 µM
[20] = target: Sphingosine kinase 1 (Homo sapiens) (UniProt Q9NYA1); details: at 0.1 µM;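 also: mean percent inhibition of SPHK1 activity, measured within the GSK PKIS screening panel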
Chain of Sphingosine kinase 1 (Homo sapiens) (Q9NYA1 whole entry): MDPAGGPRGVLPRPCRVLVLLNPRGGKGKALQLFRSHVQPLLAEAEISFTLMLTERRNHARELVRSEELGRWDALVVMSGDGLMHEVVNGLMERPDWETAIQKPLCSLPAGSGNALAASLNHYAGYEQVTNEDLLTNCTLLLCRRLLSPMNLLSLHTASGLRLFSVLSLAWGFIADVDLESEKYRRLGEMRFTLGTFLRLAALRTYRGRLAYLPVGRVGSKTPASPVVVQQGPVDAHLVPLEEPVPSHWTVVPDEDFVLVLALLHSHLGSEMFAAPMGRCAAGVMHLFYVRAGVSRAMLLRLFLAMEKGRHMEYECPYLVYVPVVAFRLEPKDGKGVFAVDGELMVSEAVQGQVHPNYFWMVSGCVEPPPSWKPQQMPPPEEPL

Chain of Mitogen-activated protein kinase 3 (Homo sapiens) (P27361 whole entry): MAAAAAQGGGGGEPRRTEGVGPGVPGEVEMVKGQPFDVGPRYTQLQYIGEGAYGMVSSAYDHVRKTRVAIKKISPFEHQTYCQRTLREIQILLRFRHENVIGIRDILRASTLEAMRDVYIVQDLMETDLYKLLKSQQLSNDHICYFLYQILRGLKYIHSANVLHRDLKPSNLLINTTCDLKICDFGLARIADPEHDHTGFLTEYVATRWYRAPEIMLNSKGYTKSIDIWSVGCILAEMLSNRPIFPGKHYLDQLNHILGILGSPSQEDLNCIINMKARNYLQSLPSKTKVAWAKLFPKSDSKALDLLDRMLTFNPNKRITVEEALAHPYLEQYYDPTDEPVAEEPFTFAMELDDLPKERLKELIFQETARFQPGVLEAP
Chain of SRSF protein kinase 3 (Homo sapiens) (Q9UPE1 whole entry): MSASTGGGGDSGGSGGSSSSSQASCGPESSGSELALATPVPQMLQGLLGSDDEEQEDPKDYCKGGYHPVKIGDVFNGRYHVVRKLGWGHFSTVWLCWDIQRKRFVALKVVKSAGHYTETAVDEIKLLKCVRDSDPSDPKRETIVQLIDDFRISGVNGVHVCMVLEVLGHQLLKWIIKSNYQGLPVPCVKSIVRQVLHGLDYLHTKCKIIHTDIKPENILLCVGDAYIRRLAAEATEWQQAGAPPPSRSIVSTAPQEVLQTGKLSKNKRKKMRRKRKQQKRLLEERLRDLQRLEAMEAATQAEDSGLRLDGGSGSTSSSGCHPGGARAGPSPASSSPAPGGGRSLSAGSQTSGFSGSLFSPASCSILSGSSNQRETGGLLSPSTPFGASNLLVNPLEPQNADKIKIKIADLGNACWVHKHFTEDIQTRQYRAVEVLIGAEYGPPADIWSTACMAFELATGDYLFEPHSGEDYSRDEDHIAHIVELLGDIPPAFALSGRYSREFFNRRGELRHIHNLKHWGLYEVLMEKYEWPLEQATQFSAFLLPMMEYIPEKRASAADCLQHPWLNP

| Compound | inhibition [1] | inhibition [2] | inhibition [3] | inhibition [4] | inhibition [5] | inhibition [6] | inhibition [7] | inhibition [8] | inhibition [9] | inhibition [10] | inhibition [11] | inhibition [12] | inhibition [13] | inhibition [14] | inhibition [15] | inhibition [16] | inhibition [17] | inhibition [18] | inhibition [19] | inhibition [20] |
| --- | --- | --- | --- | --- | --- | --- | --- | --- | --- | --- | --- | --- | --- | --- | --- | --- | --- | --- | --- | --- |
| C[C@@H](Oc1cc(-n2cnc3ccc(OC4CCN(C)CC4)cc32)sc1C(N)=O)c1ccccc1Cl | 4.52% | -2.03% | -0.98% | 9.29% | 10.7% | 2.89% | 3.75% | 4.78% | 6.01% | 4.13% | 5.86% | -2.69% | -1.4% | 5.06% | 19.7% | 9.45% | 62.5% | -3.18% | 3.72% | -2.98% |
| Fc1ccc(-c2ncn(C3CCNCC3)c2-c2ccnc(Oc3ccc4c(c3)OCO4)n2)cc1 | 10.1% | 1.72% | 6.43% | – | – | – | – | – | – | – | – | -1.04% | 0.51% | 4.23% | 4.92% | 0.82% | 3.24% | 2.26% | 4.42% | 1.03% |
| O=C1Nc2ccccc2/C1=C/Nc1ccc(-n2cncn2)cc1 | 6.36% | -3.04% | -0.36% | 2.12% | 6.86% | 5.3% | 8.05% | 2.33% | 5.56% | 2.03% | 3.66% | -1.28% | 1.26% | 3.26% | 3.95% | 1.81% | 2.88% | – | -9.88% | 1.74% |
| CN(C)CCCNc1nccc(-c2c(-c3ccc(F)cc3)nn3cc(C(F)(F)F)ccc23)n1 | 2.96% | 2.1% | 6.95% | 17.8% | 67.8% | 5.1% | 17.9% | 1.74% | 5.4% | 0.47% | 5.27% | -0.17% | -0.01% | 0.79% | 0.02% | 2.6% | 2% | -3.83% | 11.1% | 0% |
| COc1cc(N2CCN(C(C)C)CC2)ccc1Nc1nc(Nc2ccc(F)cc2C(=O)NC[C@@H](O)CO)c2cc[nH]c2n1 | 5.1% | -4.86% | 2.68% | 2.09% | 9.88% | 4.89% | 6.16% | -0.21% | 4.89% | -2.16% | 2.97% | -0.39% | 3.84% | 4.55% | 2.69% | 1.37% | 3.4% | -3.83% | -1.08% | 1.31% |
| COc1cc(Nc2ncc(-c3ccccc3)o2)cc(OC)c1OC | 1.29% | -0.22% | 0.18% | -3.46% | -4.25% | 1.4% | 0.04% | -0.94% | -1.63% | -1.8% | -1.06% | 2.19% | 1% | 0.99% | 2.57% | 2.6% | 11.4% | 11.5% | 7.23% | 1.38% |
| CCC(=O)Nc1ccc(C)c(-c2ccc(C(=O)NCC3CC3)cc2)c1 | 1.57% | -1.41% | -1.57% | 20.1% | 62.9% | 6.54% | 36.8% | 3.68% | 3.22% | 2.95% | 4.44% | -3.31% | -2.74% | 2.7% | 0.64% | 0.57% | -0.59% | -0.74% | -0.15% | -3.42% |
| Cc1nnc(-c2ccc(C)c(-c3ccc(C(=O)NCc4ccc(Cl)cc4)cc3)c2)o1 | 3.65% | -1.7% | -0.7% | 9.97% | 54.2% | 6.73% | 27.7% | 1.96% | 3.99% | 1.42% | 3.42% | -1.29% | -1.82% | 3.66% | 2.48% | 2.02% | 3.9% | – | -0.13% | 0.23% |
| FC(F)(F)c1cccc(Nc2nccc(-c3cnn4nc(-c5ccccc5)ccc34)n2)c1 | 3% | -2.14% | 1.08% | 3.54% | 1.79% | 3.08% | 3.39% | 1.85% | 0.28% | 1.53% | 1.51% | -2.07% | -0.92% | 2.52% | 8.98% | -0.34% | 8.75% | -0.22% | -1.63% | 1.87% |
| NS(=O)(=O)c1ccc(N/N=C2\C(=O)Nc3ccc(C(=O)NCCCn4ccnc4)cc32)cc1 | 15.9% | -1.4% | 0.48% | 1.52% | 7.84% | 5.07% | 9.47% | 1.23% | 6.17% | 2.29% | 2.75% | -0.49% | 2.62% | 3.67% | 4.54% | 0.52% | 2.39% | – | -5.49% | 14.8% |
| NC(=O)Cc1ccccc1Oc1nccc(-c2c(-c3ccc(F)cc3)ncn2C2CCNCC2)n1 | 2.24% | -0.6% | 0.09% | – | – | – | – | – | – | – | – | -2.64% | -4.17% | 1.29% | 3.49% | 2.67% | 2.58% | -0.45% | 3.25% | -2.17% |
| Cc1ccc(C(=O)NC2CCC2)cc1-c1ccc(C(=O)NCC2CC2)cc1 | 2.32% | -2.8% | -1.15% | – | – | 10.7% | 48.2% | 1.41% | 2.78% | 3.67% | 1.52% | -1.15% | -3.91% | 1.03% | 2.46% | 0.19% | 3.4% | -3.28% | 0.35% | 0.24% |
| Cc1ccc(C(=O)NC(C)C)cc1-c1ccc(C(=O)NCC2CC2)cc1 | -0.93% | 1.71% | -0.59% | – | – | 4.42% | 37% | -4.48% | -4.39% | -2.72% | -1.93% | 1.33% | 30.8% | -2.38% | -1.61% | -1.08% | -1.45% | -3.91% | -3.13% | -0.6% |
| C[C@@H](Oc1cc(-n2cnc3ccc(OCC4CCN(C)CC4)cc32)sc1C(N)=O)c1ccccc1Cl | 7.74% | 0.89% | 0.11% | 5.8% | 6.58% | 3.71% | 5.93% | 5.74% | 6.23% | 3.48% | 6.25% | -2.59% | -1.67% | 8.19% | 27.3% | 15.6% | 74.6% | -6.34% | – | 1.45% |
